Assay results reported in the supplement of paper PMC9877034.
Structures can show the parent of a compound that is named as a salt. The full ranking holds about 1,000 compounds; the median of “cFRET/donor change relative to DMSO, normalised to beta-lapachone positive control (supercomplex I-IV assembly)” is about 0.18, and the lowest 2% start at about -1. For the sample, the lowest values were picked, then their nearest neighbours and some compounds at random.

Each compound was assayed on C2C12 (NDUFB8-AcGFP / COX8A-DsRed-Monomer FRET reporter) (assay: cFRET/donor change relative to DMSO, normalised to beta-lapachone positive control (supercomplex I-IV assembly) (fraction of beta-lapachone effect); higher = more respiratory supercomplex assembly). Conditions: 40 µM; 24 h.
Method: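 Cells were treated with 40 uM compound for 24 h and imaged on an IN Cell Analyzer 6000. Corrected FRET was divided by donor signal (cFRET/donor) and measured in two replicate experiments. The score is (mean cFRET/donor of compound - mean DMSO) / (mean beta-lapachone 40 uM - mean DMSO). Compounds flagged for prominent cell death, abnormal morphology or decreased cell number were excluded.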

| SMILES | cFRET/donor change |
| --- | --- |
| CCOC(=O)[C@@H](N)Cc1ccc(O)c(O)c1 [L-Dopa ethyl ester] | -0.101 |
| CN(CCOc1ccc(NS(C)(=O)=O)cc1)CCc1ccc(NS(C)(=O)=O)cc1 [Dofetilide] | 0.532 |
| CCNC(=O)[C@H]1O[C@@H](n2cnc3c(N)nc(NCCc4ccc(CCC(=O)O)cc4)nc32)[C@H](O)[C@@H]1O | -0.069 |
| COc1ccc(/C=C/c2nc(NCCCN(C)C)c3ccccc3n2)cc1 | 0.418 |
| Nc1ncnc2c1ncn2[C@@H]1O[C@H](COP(=O)(O)OP(=O)(O)OP(=O)(O)OP(=O)(O)OC[C@@H]2O[C@H](n3cnc4c(N)ncnc43)C(O)[C@@H]2O)[C@H](O)C1O (stereo partly drawn) [P1,P4-Di(adenosine-5')tetraphosphate triammonium] | 0.0746 |
| CN(C)CCC(c1ccc(Br)cc1)c1ccccn1 (racemic) [(±)-Brompheniramine maleate] | 0.0175 |
| O=C1Nc2ccc(I)cc2/C1=C/c1cc(Br)c(O)c(Br)c1 | -3 |
| O=c1cc(-c2ccccc2)oc2c(O)c(O)ccc12 [7,8-Dihydroxyflavone hydrate] | -0.0745 |
| CCN(c1nc(N)c(C(=O)NC(=N)N)nc1Cl)C(C)C [5-(N-Ethyl-N-isopropyl)amiloride] | -1.88 |
| CCN1CCCC1CNC(=O)c1cc(S(N)(=O)=O)ccc1OC (single isomer, unassigned; (-)) [(-)-Sulpiride] | 0.312 |
| Nc1ccc(-c2nc3ccc(-c4nc5ccc(N)cc5[nH]4)cc3[nH]2)cc1 | -0.494 |
| CCc1cccc(N(C)C(=N)Nc2cccc3ccccc23)c1 | 0.203 |
| O=c1c(O)c(-c2ccc(O)cc2O)oc2cc(O)cc(O)c12 [Morin] | -3.25 |
| C=C(c1ccc(C(=O)O)cc1)c1cc2c(cc1C)C(C)(C)CCC2(C)C [Bexarotene] | 0.499 |
| CN1C2CCCC1CC(NC(=O)c1nn(C)c3ccccc13)C2 (stereo not drawn) [Granisetron hydrochloride] | 0.333 |
| CN(C)C[C@H](O)Cn1c2ccc(Br)cc2c2cc(Br)ccc21 (racemic) [Wiskostatin] | 0.951 |
| CN1Cc2c(N)cccc2C(c2ccccc2)C1 (stereo not drawn) [Nomifensine maleate] | -0.996 |
| NCCCCN [Putrescine dihydrochloride] | 0.0353 |
| NS(=O)(=O)c1nn2cc(-c3ccccc3)nc2s1 | -0.298 |
| O=P(O)(O)C(O)(Cn1ccnc1)P(=O)(O)O [Zoledronic acid monohydrate] | 0.239 |
| CCc1cncnc1N1CCN(Cc2nc3ccc(C(F)(F)F)cc3[nH]2)CC1 | 0.351 |
| CO[C@H]1C[C@@H]2CC[C@@H](C)[C@@](O)(O2)C(=O)C(=O)N2CCCC[C@H]2C(=O)O[C@H]([C@H](C)C[C@@H]2CC[C@@H](OC(=O)C(C)(CO)CO)[C@H](OC)C2)CC(=O)[C@H](C)/C=C(\C)[C@@H](O)[C@@H](OC)C(=O)[C@H](C)C[C@H](C)/C=C/C=C/C=C/1C [Temsirolimus] | -0.55 |
| Cc1ccc(O)c(N=Nc2ccccc2)n1 | 0.375 |
